# Tests used:
# Assay in all cases: PBM binding z-score (relative to random genomic background probes); higher = stronger binding; sequences stand for … in GC…GCGATTGACAGCGTAGAATGAAGG
# [1] = test system: RARb homodimer (NR concentration 270 nM)
# How it was run: (§1)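 Probes were double-stranded and carried 34-nt variable regions with direct-repeat seeds, single-nucleotide variants, half-site ablations and random human genomic background sequences, printed on custom Agilent 4×180K protein-binding microarrays. Arrays were incubated 1 h with ligand-free nuclear receptor dimers in PBS pH 7.4, 2% milk, 0.02% Triton X-100, 1 mM DTT, 0.2 mg/mL BSA and 0.4 mg/ml salmon testes DNA. Antibodies against each partner (one per run) detected binding, and scanned fluorescence was regression-normalized. Binding z-scores use the random background probes as reference.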
# [2] = test system: RARg:RXRa (NR concentration 270 nM, RXRa partner concentration 90 nM)
# How it was run: as §1
# [3] = test system: RARg homodimer (NR concentration 270 nM)
# How it was run: as §1
# [4] = test system: RXRa DBDmut IVT, anti-RXR (DBD mutation: RXRa K156A/R161A, NR concentration 90 nM)
# How it was run: as §1
# [5] = test system: RXRa homodimer (NR concentration 180 nM)
# How it was run: as §1
# [6] = test system: THRa:RXRa (NR concentration 90 nM, RXRa partner concentration 90 nM)
# How it was run: as §1
# [7] = test system: THRa homodimer (NR concentration 90 nM)
# How it was run: as §1
# [8] = test system: VDR homodimer (NR concentration 270 nM)
# How it was run: as §1
Sequence,PBM binding z-score [1],PBM binding z-score [2],PBM binding z-score [3],PBM binding z-score [4],PBM binding z-score [5],PBM binding z-score [6],PBM binding z-score [7],PBM binding z-score [8]
AGAATAAGGTTAAGATCAGGGAAACAGAATACAT,1.25,2.16,1.8,0.838,2.38,2.66,1.26,0.515
GCTGGTAGATCAAGGTTAAGAAAGACTAAGCTAA,0.171,0.216,0.368,-0.116,0.692,1.36,-0.209,-0.133
CCTACTGGGCCATGGTCATTGATCAGTCAAAGCA,0.781,0.494,0.374,-1.27,-0.0481,0.0106,-0.543,-0.137
ATATGTAGGTTATCGGGTCAGTCAGTTTGCGCAT,2.84,2.76,2.42,1.01,2.44,2.68,2.08,2.46
TAGCCTAGGTCATGGGCAAGTATACCACGCGAAC,3.17,4.22,4.58,0.0807,3.44,3.34,1.26,0.341
TCGAGTAGGTTAGGGGCATTCACAATGGCGTCGA,0.776,0.234,0.502,0.518,0.424,1.06,0.276,1.04
CCTAGTTGGACAGGAGGTCACACACCGGATATGA,3.81,4.2,3.71,1.02,3.96,3.41,2.18,2.39
TCTCGGAGGACTCGAAGGTCAGAGCTTTCCAGAG,2.73,1.7,1.24,0.262,1.41,1.65,-0.0603,-0.0798
AGAATGAGGTTATACATAGATCAGGGAAGAAAGT,0.905,2.03,1.38,1.27,2.42,2.19,0.855,1.24
AATACAGGGTCACCAGGCCAGAGTAGGTACGAAT,3.63,6.17,6.17,2.62,7.47,3.85,1.88,2.7
AGTCACAGTTCACTAGGTAACGTAAGATTCAGCT,1.19,2.17,2.07,2.64,1.74,1.34,0.333,1.8
CATACAGGGTCAGCTAGGTCAGAGTAGGGACGGC,4.28,5.09,5.08,1.93,4.95,4.07,2.33,2.85
AGTCAAAGTTCAGGACTAGGTAACGTAAAGCACG,2.93,4.32,4.99,2.87,2.92,2.51,0.371,1.94
TTACCAAGGTGAAGCTCGTTGATCCCTCTGTAGA,0.199,0.159,-0.0803,-0.864,0.473,1.57,0.166,-0.835
TAAATGAGGTTATAAGATCAGGGAACGTTGCAAA,0.147,1.79,0.975,1.21,2.24,1.9,0.348,0.859
CCGAGTAGGCTATGGGGCATTCAGGCAACGGTGA,-0.154,-0.57,-0.466,-0.62,-0.38,-0.343,-0.619,-0.709
GGAACGAGGGCATTCGAGTTGAGAGCATGGCGAT,0.91,1.14,1.31,2.99,1.05,3.58,-0.815,2.68
CGAACTAGGTCAAGGACTGTGAATCTCCGCACGC,2.85,3.76,4.41,1.33,2.35,2.52,1.03,0.0818
ACTATTAGTTGACTTAGGGCAACCGATACGACGC,0.899,0.818,1.01,0.684,0.661,1.53,0.316,0.121
TTACCAAGCTGAAGGTCGTTGATCCCTCTGTAGA,0.756,0.152,-0.231,-0.269,1.13,0.571,-0.583,0.305
CCTTACCGGTCACGAGGTTATAGCACGACGAGCG,3.08,4.01,3.68,0.188,2.62,2.37,1.43,1.34
CAAACTAGGTCAAGAAGTCAAAGTCCGCTTCCCG,3.2,4.44,4.23,1.32,2.97,2.65,0.74,0.478
CTACCAAGGTGAACAAGGTTGTTGATTACTATTC,1.02,0.783,0.877,0.73,0.747,2.05,0.944,0.267
ACTATTAGTTGAGACGAGCGCAACCGATAGGTTG,-0.567,-0.546,0.138,-0.188,-0.211,-0.381,-0.708,-0.0904
TCTATTAGTTGATTAGAGCAACCGAAACAGCGGA,-0.716,0.0982,0.245,0.765,0.293,-0.353,-0.739,0.18
CCTAGTTGGTCAAGGTCACACACGCTATAGGTAC,4.21,4.84,4.85,2.36,5,4.11,4.42,4.32
CGTACTGGGCCACGAAAGGTCATTGATTCAGTGA,4.58,4.97,4.48,0.97,5.18,3.83,1.09,2.78
CAAACTAGGTCAGGAGGTCAAAGTCCGCTTCCCG,5.3,6.99,5.98,2.11,5.81,3.97,2.52,3.61
TCGAGTAGGTTAGTCGGGGCATTCGGCCAACATA,0.848,-0.0623,0.0417,-0.081,-0.218,0.974,-0.521,0.124

# From the supplement of paper PMC6555819
